Screens: PubChem BioAssay, several laboratories
Shown are actives, neighbours in structure and some others; about 1.7% of the full set was active somewhere.
LYP act = LYP (human) phosphatase activation; activation, % at 2 µM; hit rate 0.11% among 96,000; recombinant LYP, DiFMUP fluorescence; 0 = plate median, 100 = signal doubled; Q9Y2R2; AID 697;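 active means activation at 2 µM above a set limit, the mean plus 5 SD, cut at about 37% in these data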
PTPN22 inh 2 = LYP (human) phosphatase inhibition; Q9Y2R2; recombinant LYP catalytic domain, DiFMUP fluorescence; inhibition, % at 2 µM; hit rate 0.21% among 96,000; AID 640;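 active means inhibition at 2 µM at or above a set limit, the screen mean plus 3 SD, cut at about 24% in these data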
EphB4 antag = blocks human EphB4 binding to ephrin-B2; P54760; EphB4 LBD / TNYL-RAW-Alexa532 peptide, fluorescence polarization; inhibition, % at 7 µM; hit rate 0.15% among 97,000;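 active means inhibition above the screen-wide mean inhibition plus 3 SD, cut at about 15% in these data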
PLK1 inh = blocks human PLK1 kinase activity | recombinant PLK1 kinase, TR-FRET peptide phosphorylation | inhibition, % at 10 µM | hit rate 0.53% among 97,000;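 active means inhibition of 50% or more in the single-concentration screen; inactive means inhibition below 50%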
Target sequence (P53350 whole entry, looked up): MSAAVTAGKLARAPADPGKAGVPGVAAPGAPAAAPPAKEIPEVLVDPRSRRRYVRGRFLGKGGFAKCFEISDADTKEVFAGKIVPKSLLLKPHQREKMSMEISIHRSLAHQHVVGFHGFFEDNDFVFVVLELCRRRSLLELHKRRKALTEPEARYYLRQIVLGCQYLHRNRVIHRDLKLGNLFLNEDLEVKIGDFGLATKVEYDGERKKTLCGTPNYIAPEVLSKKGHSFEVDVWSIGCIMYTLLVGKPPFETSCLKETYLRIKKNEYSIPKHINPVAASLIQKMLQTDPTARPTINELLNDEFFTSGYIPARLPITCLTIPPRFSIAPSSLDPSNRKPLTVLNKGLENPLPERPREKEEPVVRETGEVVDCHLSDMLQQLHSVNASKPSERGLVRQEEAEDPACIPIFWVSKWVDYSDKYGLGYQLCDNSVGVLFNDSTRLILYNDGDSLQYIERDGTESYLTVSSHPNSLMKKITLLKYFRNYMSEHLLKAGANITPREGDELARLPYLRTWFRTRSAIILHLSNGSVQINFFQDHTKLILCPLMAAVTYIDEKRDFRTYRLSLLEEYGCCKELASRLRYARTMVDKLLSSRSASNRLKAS
PLK1 PBD inh = Plk1 (human) PBD binding inhibition; hit rate 0.13% among 97,000; P53350; inhibition, %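 (tested at about 20 µM)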; Plk1 PBD phosphopeptide binding, fluorescence polarization; AID 693; in the data active means inhibition above about 34%, passing the limit was not always enough
FAK blocker = inhibitors of human focal adhesion kinase; AID 727; inhibition, %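 (tested at 7 µM)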; hit rate 0.84% among 97,000; Q05397; biochemical FAK kinase activity assay; in the data active means inhibition above about 19%
PLK1 inh conf = PLK1 (human) kinase inhibition, confirmed. hit rate 20% among 210. shares compounds with PLK1 inh. inhibition, % at 10 µM. recombinant PLK1 kinase, TR-FRET peptide phosphorylation;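 active means inhibition at or above 50% in each of two repeat confirmation tests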
TR-FRET interf = Plk1 assay compound interference counter-screen hit; Plk1 TR-FRET assay interference, compound added post-reaction; shares compounds with PLK1 inh; inhibition (interference), % at 10 µM; 210 tested, under 10 active;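 active means both duplicate runs show 50% or greater inhibition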
Each line names hits and unclear results; the compound was inactive in the other large screens (follow-up assays come after a bar, where shown).

O=C(c1ccc2c(c1)OCO2)N(c1ccccc1)C1C=CS(=O)(=O)C1 (centres undefined)	none
Cn1c(=O)c2c(SCc3cccnc3)nc(CC(C)(C)C)nc2n(C)c1=O	PLK1 inh 72.9 (no result: LYP act, PTPN22 inh 2) | PLK1 inh conf inactive | TR-FRET interf inactive
OC(CN1C2=NCCCN2c2ccccc21)c1ccc(Cl)cc1 (centres undefined)	PLK1 inh 80.2 (no result: LYP act, PTPN22 inh 2) | PLK1 inh conf inactive | TR-FRET interf inactive
Cc1ccc(CC2CC(=O)N(c3cc(C)on3)C2=O)cc1 (centres undefined)	PLK1 inh 70.0 (no result: LYP act, PTPN22 inh 2) | PLK1 inh conf inactive | TR-FRET interf inactive
CCOC(=O)c1c(C)n(C)c2ccc(OCC(O)CN3CCN(C)CC3)cc12 (centres undefined)	PLK1 inh 75.2 (no result: LYP act, PTPN22 inh 2) | PLK1 inh conf inactive | TR-FRET interf inactive
CC1Cn2c(nnc2-c2ccccc2O)S1 (centres undefined)	none
COC(=O)c1ccc(COC(=O)CNC(=O)c2ccco2)cc1	none
O=C(c1ccco1)N1CCN(c2ncccn2)CC1	PLK1 inh 75.8 (no result: LYP act, PTPN22 inh 2) | PLK1 inh conf inactive | TR-FRET interf inactive
O=C(CSc1ncccn1)n1c2c(c3ccccc31)CCCC2	none
CCC(C)NC(=O)CSC1=Nc2ccccc2C2=NC(CC(=O)NCc3ccccc3)C(=O)N12 (centres undefined)	none
Cc1ccc(CSCC(=O)N2CCN(c3ccc(F)cc3)CC2)cc1	PLK1 inh 108.7 | PLK1 inh conf inactive | TR-FRET interf inactive
Cc1ccccc1-n1c(SCc2c(C)noc2C)nnc1-c1c[nH]c2ccccc12	none
CCOC(=O)c1[nH]c(C)c(C(=O)NCCN2CCOCC2)c1C	PLK1 inh 74.3 (no result: LYP act, PTPN22 inh 2) | PLK1 inh conf inactive | TR-FRET interf inactive
O=C(NCCCN1CCOCC1)c1cccs1	none
C=CCOC(=O)Nc1c(C(=O)OC)[nH]c2ccc(Cl)cc12	none
Cc1cc(NC(=O)CSc2ccccc2)no1	none
Cc1ccccc1N1C(N)=NC(N)=NC1(C)C	none
NC1=CC(=O)c2cccc3cccc1c23	PLK1 inh 78.0 | PLK1 inh conf inactive | TR-FRET interf inactive
Cc1ccc(N(C)C(=O)N2CCN(S(=O)(=O)c3ccc(C)cc3)CC2)cc1	PLK1 inh 72.4 (no result: LYP act, PTPN22 inh 2) | PLK1 inh conf inactive | TR-FRET interf inactive
COc1ccc(Cl)cc1NC(=O)Cn1c(=O)n2nc(C)nc2c2ccccc21	PLK1 inh 77.9 (no result: LYP act, PTPN22 inh 2) | PLK1 inh conf inactive | TR-FRET interf inactive
CCN1C(=O)C2C(c3cccc(F)c3)NC(C)(C(=O)OC)C2C1=O (centres undefined)	none
CCOc1ccc(C2c3c(oc4ccccc4c3=O)C(=O)N2CCCN2CCOCC2)cc1OCC (centres undefined)	PLK1 inh 74.0 (no result: LYP act, PTPN22 inh 2) | PLK1 inh conf inactive | TR-FRET interf inactive
OCCN1CCN(c2ncnc3ccc(Br)cc23)CC1	PLK1 inh 79.3 (no result: LYP act, PTPN22 inh 2) | PLK1 inh conf inactive | TR-FRET interf inactive
CC(C)(C)C(=O)[C@@H]1[C@@H]2C(=O)N(Cc3ccccc3)C(=O)[C@@H]2[C@H]2c3ccccc3C=CN12	none
COc1ccccc1N1C(N)=NC(N)=NC1(C)C	PLK1 inh 79.4 | PLK1 inh conf inactive | TR-FRET interf inactive
CCOC(=O)Nc1nnc(-c2ccc(OC)c(OC)c2)s1	none
COc1ccccc1S(=O)Cc1ccc(C(=O)NC2CCCC2)o1 (centres undefined)	none
COc1ccc(S(=O)(=O)N(CC(=O)NCC2CCCO2)c2ccc(F)cc2)cc1OC (centres undefined)	none
CC1(c2ccccc2)NC(=O)N(CC(=O)Nc2ccc3c(c2)OCO3)C1=O (centres undefined)	PLK1 inh 90.7 | PLK1 inh conf inactive | TR-FRET interf inactive
Cc1cc(C)c(NC(=O)c2ccc(S(=O)(=O)N3CCOCC3)cc2)c(C)c1	PLK1 inh 72.3 (no result: LYP act, PTPN22 inh 2) | PLK1 inh conf inactive | TR-FRET interf inactive
O=C(c1ccccc1)c1c[nH]c(C(=O)NCCCn2ccnc2)c1	none
COc1ccccc1C(=O)Nc1sc2c(c1C(=O)NCc1ccco1)CCCC2	none
NNc1ncnc2c1cnn2-c1ccccc1	PLK1 inh 75.3 | PLK1 inh conf 68.0 | TR-FRET interf inactive
CC(C)Nc1ncnc2c1cnn2-c1ccccc1	none
